Test results from the supplement of paper PMC10849652.
Of roughly 7,900 targets only a part is listed; those with a hit were picked by preference. About 0.6% of all pairs of compound and target were hits.

compound: CCCc1cc(C)[nH]c(=O)c1CNC(=O)c1cc(-c2ccnc(N3CCN(C)CC3)c2)cc2c1cnn2C(C)C; assay: log2 fold change, soluble protein after heating vs DMSO (PISA); higher = thermal stabilisation; K562 cells, 10 uM, 30 min; active = over 0.2 and 3.5 SD of the protein, either way, in both replicates (recomputed)
Procedure, shortened: (§1)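 Soluble protein was defined as the supernatant after 21,000xg for 90 min. It came from K562 cells at 2×10^6 cells/mL given 10 μM compound for 30 min, heated in aliquots for 3 min across 48°C-58°C, pooled, and extracted in PBS with 0.5% NP-40 at 4°C, and was quantified by TMTpro 16plex LC-MS/MS with equalised channel sums. Thermal stability against control samples, from duplicates, is reported as log2 fold change.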

UniProt Q13422, sequence (Q13422 whole entry, looked up): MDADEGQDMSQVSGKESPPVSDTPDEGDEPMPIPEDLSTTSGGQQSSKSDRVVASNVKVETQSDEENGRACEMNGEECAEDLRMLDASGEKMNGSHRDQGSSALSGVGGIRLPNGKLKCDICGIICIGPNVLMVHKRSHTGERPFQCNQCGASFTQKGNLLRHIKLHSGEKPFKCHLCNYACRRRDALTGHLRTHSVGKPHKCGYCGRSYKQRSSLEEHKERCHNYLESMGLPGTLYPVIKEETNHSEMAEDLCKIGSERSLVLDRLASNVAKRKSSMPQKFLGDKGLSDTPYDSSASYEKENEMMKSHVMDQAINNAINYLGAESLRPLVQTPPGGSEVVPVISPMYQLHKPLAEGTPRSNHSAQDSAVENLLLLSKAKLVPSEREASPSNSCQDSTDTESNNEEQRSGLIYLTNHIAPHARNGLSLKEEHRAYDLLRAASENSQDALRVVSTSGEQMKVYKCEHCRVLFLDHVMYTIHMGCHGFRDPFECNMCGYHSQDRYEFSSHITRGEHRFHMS
UniProt P43362, sequence (P43362 whole entry, looked up): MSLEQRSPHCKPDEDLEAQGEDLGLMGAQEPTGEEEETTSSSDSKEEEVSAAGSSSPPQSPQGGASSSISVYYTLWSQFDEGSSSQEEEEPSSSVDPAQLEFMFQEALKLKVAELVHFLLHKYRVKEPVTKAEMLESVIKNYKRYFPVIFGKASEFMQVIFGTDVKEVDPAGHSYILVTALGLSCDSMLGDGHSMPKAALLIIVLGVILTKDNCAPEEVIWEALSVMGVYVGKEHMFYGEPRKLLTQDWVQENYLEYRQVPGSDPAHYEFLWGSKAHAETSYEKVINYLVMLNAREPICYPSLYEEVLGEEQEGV
UniProt Q12905, sequence (Q12905 whole entry, looked up): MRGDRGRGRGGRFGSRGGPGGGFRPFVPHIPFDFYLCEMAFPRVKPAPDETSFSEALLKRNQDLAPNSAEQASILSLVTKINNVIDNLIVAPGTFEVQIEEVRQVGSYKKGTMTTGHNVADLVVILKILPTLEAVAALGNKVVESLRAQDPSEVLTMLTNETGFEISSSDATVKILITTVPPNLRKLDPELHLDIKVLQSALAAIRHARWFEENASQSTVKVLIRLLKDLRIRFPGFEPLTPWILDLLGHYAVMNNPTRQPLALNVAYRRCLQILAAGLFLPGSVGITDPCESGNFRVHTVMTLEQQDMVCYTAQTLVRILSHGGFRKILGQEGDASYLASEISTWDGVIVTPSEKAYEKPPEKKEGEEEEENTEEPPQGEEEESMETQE
UniProt Q9H6V9, sequence (Q9H6V9 whole entry, looked up): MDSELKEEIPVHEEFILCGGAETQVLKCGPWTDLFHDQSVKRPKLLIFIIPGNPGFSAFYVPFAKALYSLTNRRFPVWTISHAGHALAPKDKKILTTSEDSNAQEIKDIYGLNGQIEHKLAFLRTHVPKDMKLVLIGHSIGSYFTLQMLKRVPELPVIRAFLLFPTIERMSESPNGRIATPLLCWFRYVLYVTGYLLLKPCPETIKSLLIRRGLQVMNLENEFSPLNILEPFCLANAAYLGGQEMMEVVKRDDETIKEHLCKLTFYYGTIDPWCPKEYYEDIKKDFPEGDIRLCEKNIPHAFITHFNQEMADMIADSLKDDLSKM
UniProt P01116, sequence (P01116 whole entry, looked up): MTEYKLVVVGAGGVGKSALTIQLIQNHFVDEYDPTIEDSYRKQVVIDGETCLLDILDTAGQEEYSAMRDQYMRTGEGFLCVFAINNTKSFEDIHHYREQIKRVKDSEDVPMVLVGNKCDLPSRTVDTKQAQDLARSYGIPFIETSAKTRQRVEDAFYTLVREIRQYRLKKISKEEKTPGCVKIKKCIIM
UniProt Q96PC5, sequence (Q96PC5 whole entry, looked up): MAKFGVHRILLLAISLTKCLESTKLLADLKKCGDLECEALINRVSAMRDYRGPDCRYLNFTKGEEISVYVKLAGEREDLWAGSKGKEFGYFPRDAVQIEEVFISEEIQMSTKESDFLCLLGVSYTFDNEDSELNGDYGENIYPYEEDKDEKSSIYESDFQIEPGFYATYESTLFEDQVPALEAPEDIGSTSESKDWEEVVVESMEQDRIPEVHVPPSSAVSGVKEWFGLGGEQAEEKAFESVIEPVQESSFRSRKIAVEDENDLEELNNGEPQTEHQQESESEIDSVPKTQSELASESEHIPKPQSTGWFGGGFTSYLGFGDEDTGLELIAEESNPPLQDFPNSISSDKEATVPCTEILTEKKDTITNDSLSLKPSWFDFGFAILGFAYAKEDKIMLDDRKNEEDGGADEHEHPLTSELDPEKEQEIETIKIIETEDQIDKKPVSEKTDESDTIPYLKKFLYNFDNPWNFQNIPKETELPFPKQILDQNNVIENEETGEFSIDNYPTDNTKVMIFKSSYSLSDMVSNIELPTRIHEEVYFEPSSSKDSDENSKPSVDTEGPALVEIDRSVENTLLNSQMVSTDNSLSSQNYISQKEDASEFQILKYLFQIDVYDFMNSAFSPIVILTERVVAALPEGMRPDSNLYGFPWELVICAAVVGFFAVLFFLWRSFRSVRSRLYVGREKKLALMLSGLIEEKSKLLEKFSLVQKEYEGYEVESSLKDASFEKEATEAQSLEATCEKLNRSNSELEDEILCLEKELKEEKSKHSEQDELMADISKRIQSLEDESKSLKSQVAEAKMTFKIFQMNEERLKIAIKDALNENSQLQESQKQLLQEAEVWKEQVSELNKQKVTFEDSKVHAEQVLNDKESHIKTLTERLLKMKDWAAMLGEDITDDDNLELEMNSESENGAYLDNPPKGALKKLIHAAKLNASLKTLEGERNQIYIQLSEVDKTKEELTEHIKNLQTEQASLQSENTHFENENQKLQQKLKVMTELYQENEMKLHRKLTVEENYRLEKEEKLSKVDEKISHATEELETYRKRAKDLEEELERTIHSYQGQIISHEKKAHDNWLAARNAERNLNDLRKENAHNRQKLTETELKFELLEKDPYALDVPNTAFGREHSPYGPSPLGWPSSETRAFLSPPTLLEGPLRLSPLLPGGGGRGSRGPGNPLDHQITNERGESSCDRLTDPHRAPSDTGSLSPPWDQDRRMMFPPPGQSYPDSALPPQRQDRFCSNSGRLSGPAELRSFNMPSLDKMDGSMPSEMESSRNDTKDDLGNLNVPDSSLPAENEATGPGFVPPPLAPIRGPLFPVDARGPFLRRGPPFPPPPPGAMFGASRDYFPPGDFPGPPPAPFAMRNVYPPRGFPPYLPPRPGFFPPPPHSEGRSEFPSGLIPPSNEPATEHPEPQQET
UniProt Q68DH5, sequence (Q68DH5 whole entry, looked up): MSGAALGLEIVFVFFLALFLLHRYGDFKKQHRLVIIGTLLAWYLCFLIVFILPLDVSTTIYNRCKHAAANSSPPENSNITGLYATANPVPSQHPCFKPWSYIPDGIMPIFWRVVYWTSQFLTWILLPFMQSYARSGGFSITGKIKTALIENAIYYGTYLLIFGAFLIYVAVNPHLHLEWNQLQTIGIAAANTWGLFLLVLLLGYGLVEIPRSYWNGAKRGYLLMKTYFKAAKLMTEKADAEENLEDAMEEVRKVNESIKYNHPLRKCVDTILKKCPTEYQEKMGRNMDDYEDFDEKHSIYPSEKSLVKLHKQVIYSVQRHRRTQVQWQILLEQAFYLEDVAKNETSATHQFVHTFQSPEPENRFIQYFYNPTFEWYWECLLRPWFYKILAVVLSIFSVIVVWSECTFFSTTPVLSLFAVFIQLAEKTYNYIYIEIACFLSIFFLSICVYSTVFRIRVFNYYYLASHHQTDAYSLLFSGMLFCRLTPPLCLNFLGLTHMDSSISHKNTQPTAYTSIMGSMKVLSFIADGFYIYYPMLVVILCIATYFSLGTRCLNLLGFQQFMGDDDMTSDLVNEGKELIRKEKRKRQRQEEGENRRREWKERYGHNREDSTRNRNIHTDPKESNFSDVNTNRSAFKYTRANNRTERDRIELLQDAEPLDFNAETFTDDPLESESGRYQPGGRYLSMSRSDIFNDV
UniProt Q8IWB1, sequence (Q8IWB1 whole entry, looked up): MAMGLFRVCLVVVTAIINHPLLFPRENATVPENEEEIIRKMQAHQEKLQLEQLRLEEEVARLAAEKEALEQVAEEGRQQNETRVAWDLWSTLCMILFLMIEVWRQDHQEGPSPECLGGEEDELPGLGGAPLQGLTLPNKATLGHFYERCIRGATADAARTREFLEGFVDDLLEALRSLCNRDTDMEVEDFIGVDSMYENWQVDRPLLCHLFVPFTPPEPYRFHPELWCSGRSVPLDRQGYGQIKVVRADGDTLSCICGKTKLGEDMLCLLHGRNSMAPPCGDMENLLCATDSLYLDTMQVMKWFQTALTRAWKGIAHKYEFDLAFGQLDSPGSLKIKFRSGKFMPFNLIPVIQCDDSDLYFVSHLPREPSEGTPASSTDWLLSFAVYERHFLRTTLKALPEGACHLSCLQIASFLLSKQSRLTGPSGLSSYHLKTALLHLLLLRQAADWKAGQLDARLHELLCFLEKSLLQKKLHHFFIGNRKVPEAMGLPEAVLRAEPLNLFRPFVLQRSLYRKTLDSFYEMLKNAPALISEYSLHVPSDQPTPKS
UniProt Q6P1A2, sequence (Q6P1A2 whole entry, looked up): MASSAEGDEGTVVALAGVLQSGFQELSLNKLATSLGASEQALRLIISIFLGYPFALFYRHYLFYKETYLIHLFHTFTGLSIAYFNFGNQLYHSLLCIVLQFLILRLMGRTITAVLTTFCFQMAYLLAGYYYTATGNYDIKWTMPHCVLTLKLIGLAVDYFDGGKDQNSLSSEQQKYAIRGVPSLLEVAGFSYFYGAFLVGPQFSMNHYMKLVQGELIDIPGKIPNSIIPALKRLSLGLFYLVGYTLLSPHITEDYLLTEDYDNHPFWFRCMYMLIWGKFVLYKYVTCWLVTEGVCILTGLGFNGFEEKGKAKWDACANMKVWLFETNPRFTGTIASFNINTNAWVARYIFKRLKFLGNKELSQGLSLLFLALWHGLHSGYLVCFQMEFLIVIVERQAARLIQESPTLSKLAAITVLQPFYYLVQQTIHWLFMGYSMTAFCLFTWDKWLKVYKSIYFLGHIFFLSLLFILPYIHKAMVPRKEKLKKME

log2 fold change, inactive:
LTV1 (UniProt Q96GA3) -0.011, LEMD3 (UniProt Q9Y2U8) 0.054, LMNA (UniProt P02545) -0.027, MDC1 (UniProt Q14676) 0.074, MED16 (UniProt Q9Y2X0) 0.014, ILF2 (UniProt Q12905) 0.032, ITIH4 (UniProt Q14624) -0.211, ITPRIP (UniProt Q8IWB1) -0.099, LYN (UniProt P07948) -0.22, IGFBP4 (UniProt P22692) -0.193, MAP2K2 (UniProt P36507) 0.17, KRAS isoform 2 (UniProt P01116) -0.073, LMBRD2 (UniProt Q68DH5) 0.038, LDAH isoform 2 (UniProt Q9H6V9) -0.04, LMNB2 (UniProt Q03252) -0.014, IMMT isoform 2 (UniProt Q16891) 0.325, ILKAP (UniProt Q9H0C8) 0.063, KEL (UniProt P23276) -0.014, LTO1 (UniProt Q8WV07) 0, KLC2 (UniProt Q9H0B6) 0.001, MAPK8 isoform 3 (UniProt P45983) 0.016, KCTD10 (UniProt Q9H3F6) 0.024, MED17 (UniProt Q9NVC6) 0.025, LPCAT3 (UniProt Q6P1A2) 0.089, MEPCE (UniProt Q7L2J0) 0.05, LDLR (UniProt P01130) -0.018, ILF3 isoform 7 (UniProt Q12906) 0.102, MICU2 (UniProt Q8IYU8) 0.042, MAN2B2 (UniProt Q9Y2E5) 0.139, LARP7 isoform 3 (UniProt Q4G0J3) 0.004, IKZF1 (UniProt Q13422) 0.177, MFGE8 (UniProt Q08431) 0.019, MAGEA9 (UniProt P43362) 0.054, MAPRE3 (UniProt Q9UPY8) 0.136, MAP4 (UniProt E7EVA0) 0.024, MDN1 (UniProt Q9NU22) 0.027, MIA2 (UniProt Q96PC5) 0.128

compound: CCN(CC)Cc1ccc2cc(COC(=O)Nc3ccc(C(=O)NO)cc3)ccc2c1 [givinostat]; assay: as above
Procedure, shortened: as §1

log2 fold change, inactive:
LTV1 (UniProt Q96GA3) -0.025, LEMD3 (UniProt Q9Y2U8) 0.077, LMNA (UniProt P02545) 0.014, MDC1 (UniProt Q14676) 0.055, MED16 (UniProt Q9Y2X0) 0.076, ILF2 (UniProt Q12905) -0.02, ITIH4 (UniProt Q14624) -0.005, ITPRIP (UniProt Q8IWB1) 0.007, LYN (UniProt P07948) 0.211, IGFBP4 (UniProt P22692) -0.007, MAP2K2 (UniProt P36507) 0.014, KRAS isoform 2 (UniProt P01116) 0.014, LMBRD2 (UniProt Q68DH5) 0.043, LDAH isoform 2 (UniProt Q9H6V9) 0.059, LMNB2 (UniProt Q03252) 0.047, IMMT isoform 2 (UniProt Q16891) 0.045, ILKAP (UniProt Q9H0C8) 0.071, KEL (UniProt P23276) -0.056, LTO1 (UniProt Q8WV07) -0.121, KLC2 (UniProt Q9H0B6) 0.044, MAPK8 isoform 3 (UniProt P45983) 0.119, KCTD10 (UniProt Q9H3F6) 0.025, MED17 (UniProt Q9NVC6) -0.014, LPCAT3 (UniProt Q6P1A2) 0.031, MEPCE (UniProt Q7L2J0) -0.04, LDLR (UniProt P01130) -0.03, ILF3 isoform 7 (UniProt Q12906) -0.017, MICU2 (UniProt Q8IYU8) -0.009, MAN2B2 (UniProt Q9Y2E5) 0.014, LARP7 isoform 3 (UniProt Q4G0J3) -0.03, IKZF1 (UniProt Q13422) -0.018, MFGE8 (UniProt Q08431) -0.004, MAGEA9 (UniProt P43362) 0.066, MAPRE3 (UniProt Q9UPY8) -0.037, MAP4 (UniProt E7EVA0) 0.091, MDN1 (UniProt Q9NU22) 0.083, MIA2 (UniProt Q96PC5) 0.003
